# Reference: PubChem BioAssay AID652192 (Johns Hopkins Ion Channel Center, 2013)
# Measured potencies and affinities stand elsewhere. Active and inactive are the calls of the source.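 How the source made its calls: active means peak inhibition of the KCNQ2 potassium channel over 30% at some tested dose, with a fitted dose response curve; inactive means no inhibition at any dose, or no curve fitted.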
# Target: Potassium voltage-gated channel subfamily KQT member 2 (Rattus norvegicus) (UniProt O88943)
# Test: block of rat KCNQ2 potassium channel – cell-based, FluxOR thallium flux, concentration-response, selectivity assay for TASK1 inhibitor project, SAR follow-up (AID 652192)
# Details: KCNQ2 cell line, FluxOR thallium flux fluorescence; series mostly up to 30 µM; flux ratio, lower = inhibition: at the top concentration
# Sequence of Potassium voltage-gated channel subfamily KQT member 2 (Rattus norvegicus) (O88943 whole entry, looked up): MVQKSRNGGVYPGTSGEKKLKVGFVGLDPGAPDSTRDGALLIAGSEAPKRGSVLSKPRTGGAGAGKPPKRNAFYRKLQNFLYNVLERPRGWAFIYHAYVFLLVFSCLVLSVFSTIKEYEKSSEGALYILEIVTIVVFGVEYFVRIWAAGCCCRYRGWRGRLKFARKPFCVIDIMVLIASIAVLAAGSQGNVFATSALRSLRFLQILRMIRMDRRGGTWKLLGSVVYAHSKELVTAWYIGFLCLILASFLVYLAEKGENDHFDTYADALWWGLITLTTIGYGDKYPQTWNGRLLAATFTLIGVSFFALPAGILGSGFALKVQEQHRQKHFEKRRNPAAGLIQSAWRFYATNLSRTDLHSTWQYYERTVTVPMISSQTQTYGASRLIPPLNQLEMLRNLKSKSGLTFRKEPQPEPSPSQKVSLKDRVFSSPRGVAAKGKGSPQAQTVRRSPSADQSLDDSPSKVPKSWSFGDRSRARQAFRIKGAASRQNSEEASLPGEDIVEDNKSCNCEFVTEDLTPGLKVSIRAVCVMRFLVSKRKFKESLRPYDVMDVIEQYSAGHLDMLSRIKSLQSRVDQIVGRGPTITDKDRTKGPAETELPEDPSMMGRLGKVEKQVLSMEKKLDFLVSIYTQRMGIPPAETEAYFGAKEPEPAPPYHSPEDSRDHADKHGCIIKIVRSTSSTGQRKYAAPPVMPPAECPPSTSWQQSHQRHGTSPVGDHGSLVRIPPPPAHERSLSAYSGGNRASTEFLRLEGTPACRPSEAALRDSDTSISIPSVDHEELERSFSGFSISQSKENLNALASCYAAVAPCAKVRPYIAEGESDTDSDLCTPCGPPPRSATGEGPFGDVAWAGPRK
SMILES,"flux ratio, lower = inhibition",outcome
CCOc1ccccc1C(=O)Nc1cccc(NC(=O)C2CCCC2)c1,0.144 (inactive),–
O=C(Nc1cccc(NC(=O)c2ccsc2)c1)c1ccccc1,0.203 (inactive),–
CCOc1ccccc1NC(=O)c1cccc(NC(=O)c2ccccc2C(F)(F)F)c1,0.183 (inactive),–
CCOc1ccccc1NC(=O)c1cccc(NC(=O)C2CCCCC2)c1,0.19 (inactive),–
CC(C)(C)c1ccc(C(=O)Nc2cccc(NC(=O)c3ccccc3)c2)cc1,0.169 (inactive),–
CCOc1ccccc1NC(=O)c1cccc(NC(=O)C2CCCO2)c1 (configuration not stated),0.195 (inactive),–
O=C(Nc1cccc(NC(=O)c2cccnc2)c1)c1ccccc1,0.219 (inactive),–
COc1ccccc1C(=O)Nc1cccc(NC(=O)c2ccccc2C)c1,0.166 (inactive),–
COc1ccccc1C(=O)Nc1cccc(NC(=O)c2cccc3ccccc23)c1,0.22 (inactive),–
CCOc1ccc(NC(=O)c2cccc(NC(=O)C3CCCC3)c2)cc1,0.18 (inactive),–
Cc1cccc(C(=O)Nc2cccc(NC(=O)c3cccs3)c2)c1,0.169 (inactive),–
COc1cccc(OC)c1C(=O)Nc1cccc(NC(=O)c2cccc(C)c2)c1,0.164 (inactive),–
Cc1cccc(C(=O)Nc2cccc(NC(=O)c3ccccc3C(C)C)c2)c1,0.166 (inactive),–
O=C(Nc1ccccc1Cl)c1cccc(NC(=O)C2CCCC2)c1,0.161 (inactive),–
O=C(Nc1cccc(NC(=O)c2ccc(C(F)(F)F)cc2)c1)c1ccccc1,–,inactive
CCOc1ccccc1NC(=O)c1cccc(NC(=O)CC2CCCCC2)c1,0.163 (inactive),–

SMILES,"flux ratio, lower = inhibition",outcome
O=C(Nc1cccc(NC(=O)c2ccco2)c1)c1ccccc1,0.214 (inactive),–
COc1ccc(CC(=O)NCc2ccccc2-c2ccccc2C(=O)NCc2ccc(F)cc2F)cc1,0.098 (inactive),–
COc1ccccc1NC(=O)c1cccc(NC(=O)CC2CCCC2)c1,0.162 (inactive),–
O=C(Nc1cccc(NC(=O)c2cccs2)c1)c1ccccc1,0.191 (inactive),–
Cc1cccc(C(=O)Nc2cccc(NC(=O)C3CCCCC3)c2)c1,0.167 (inactive),–
O=C(Nc1cccc(NC(=O)c2ccc(F)cc2)c1)c1ccccc1,0.186 (inactive),–
CCOc1ccccc1NC(=O)c1cccc(NC(=O)c2cccc(C)c2)c1,0.177 (inactive),–
O=C(Nc1cccc(NC(=O)c2ccncc2)c1)c1ccccc1,0.191 (inactive),–
Cc1cccc(C(=O)Nc2cccc(NC(=O)c3ccccc3Cl)c2)c1,0.173 (inactive),–
CCOc1ccccc1NC(=O)c1cccc(NC(=O)C2CC2)c1,0.189 (inactive),–
O=C(Nc1cccc(NC(=O)c2cccc(Cl)c2)c1)c1ccccc1,0.143 (inactive),–
CC(C)Oc1ccccc1C(=O)Nc1cccc(NC(=O)c2ccccc2OC(F)(F)F)c1,0.188 (inactive),–
COc1ccccc1C(=O)Nc1cccc(NC(=O)c2ccccc2OC(F)(F)F)c1,0.183 (inactive),–
CCOc1ccccc1NC(=O)c1cccc(C(=O)NC2CCCC2)c1,0.179 (inactive),–
Cc1cccc(S(=O)(=O)Nc2cccc(NC(=O)c3ccccc3)c2)c1,0.195 (inactive),–
CCOc1ccccc1NC(=O)c1cccc(NC(=O)c2ccccc2C)c1,0.159 (inactive),–
